Data from PubChem BioAssay AID1851 (National Center for Advancing Translational Sciences (NCATS), 2009).
Values joined by “and” are separate entries in the source; they are usually repeats but may differ in a detail not shown here. Identical values can stand only once. Out of some 16,000 compounds screened, about 2,600 (16%) were called active. About 20% were inconclusive and are not listed. The call rests on the fitted dose curve; in most records, active means well fitted curve in the direction sought with a large enough effect; inconclusive means small, poorly fitted or top-dose-only effect, or effect the other way; inactive means no such curve, though single readings can be large or run the other way. These entries were drawn from the full list. A structure can be active in one record and inactive in another.

target: Cytochrome P450 2D6 (Homo sapiens) (UniProt P10635); test: Cytochrome panel assay with activity outcomes; settings: recombinant CYP, pro-luciferin dealkylation, luminescence, p450-cyp2d6; series mostly up to 57.1 µM
Sequence (P10635 whole entry, looked up): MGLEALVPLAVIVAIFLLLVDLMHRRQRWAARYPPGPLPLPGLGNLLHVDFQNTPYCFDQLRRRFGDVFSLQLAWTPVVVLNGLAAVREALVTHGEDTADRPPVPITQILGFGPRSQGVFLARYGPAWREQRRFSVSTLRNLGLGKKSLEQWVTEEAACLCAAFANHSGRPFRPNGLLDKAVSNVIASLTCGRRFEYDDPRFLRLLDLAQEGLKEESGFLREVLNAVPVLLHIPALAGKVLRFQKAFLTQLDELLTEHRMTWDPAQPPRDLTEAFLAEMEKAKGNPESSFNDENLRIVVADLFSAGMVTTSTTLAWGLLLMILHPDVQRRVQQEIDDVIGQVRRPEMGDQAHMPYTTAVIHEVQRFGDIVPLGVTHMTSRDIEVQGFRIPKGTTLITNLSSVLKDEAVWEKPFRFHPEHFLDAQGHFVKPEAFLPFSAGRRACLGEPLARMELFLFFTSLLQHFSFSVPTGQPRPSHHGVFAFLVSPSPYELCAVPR
On the % scale 0 is the no-effect control and ±100 the full control effect.

Structure (SMILES) | AC50 | activity, negative = inhibition
O=C(O)[C@H]1CCCC[C@@H]1C(=O)Nc1nc2ccccc2[nH]1 |  | -3.05% [at 11.4 µM] (inactive)
Cn1c([N+](=O)[O-])cnc1COC(N)=O | inactive | 
Cn1c(=O)c(-c2ccccc2)nc2cnc(N3CCOCC3)nc21 | inactive | 
Nc1[nH]n2c(=O)c3c(nc2c1N=Nc1ccccc1)CCCC3 | inactive | 
Cc1ccc(CSC(N)=Nc2ccccc2)cc1C | 0.794 µM (active) | 
CC(C)(C)c1ccc(C2CC2C(=O)N/N=C\c2cc3ccccc3nc2Cl)cc1 (stereo unspecified) | inactive | 
NC(=S)c1ccc[n+]([C@@H]2O[C@@H](COP(=O)([O-])OP(=O)(O)OC[C@@H]3O[C@@H](n4cnc5c(N)ncnc54)[C@@H](OP(=O)(O)O)[C@H]3O)[C@@H](O)[C@H]2O)c1 | inactive | 
Oc1ccc(-c2[nH]ncc2-c2ccc(Cl)cc2)c(O)c1 | 8.91 µM (active) | 
Cc1c(NC(=O)CCCOc2ccccc2)cccc1[N+](=O)[O-] | 1.58 µM (active) | 
CN1CCN(S(=O)(=O)c2cc([N+](=O)[O-])ccc2N2CCCCCC2)CC1 | inactive | 
C/C(=N\[N+](C)(C)C)c1ccc(C)c(C)c1 |  | -19.6% [at 11.4 µM] (inactive)
O[C@@H](c1cc(-c2ccc(Cl)cc2)nc2ccccc12)[C@@H]1CCCCN1 | 0.631 µM (active) | 
Cn1c(=O)oc2cc(S(=O)(=O)NCCC(=O)N3CC=C(c4ccccc4)CC3)ccc21 | inactive | 
C/C(CCN1CCCCc2nc(C)c(C)cc21)=N\O[C@@H](C)c1cn([C@H](CO)Cc2ccccc2)nn1 |  | -8.6% [at 11.4 µM] (inactive) and -9.25% [at 11.4 µM] (inactive)
Cc1c(NC(=O)Nc2c(Cl)cccc2Cl)c(=O)n(-c2ccccc2)n1C |  | -4.06% [at 11.4 µM] (inactive)
Clc1cccc(Cl)c1NC1=NCCN1 | 10 µM (active) | 
N#Cc1cccc(NC(=O)N2CC3(CCN(C(=O)c4cnccn4)CC3)C2)c1 | inactive | 
N[C@H](C(=O)O)c1nn[nH]n1 | inactive | 
O=CN[C@@H](Cc1cnc[nH]1)C(=O)O |  | -4.29% [at 11.4 µM] (inactive)
CS(=O)(=O)Nc1ccc(C(=O)N2CCN(c3ccccc3)CC2)cc1 | inactive | 
Cn1c(-c2ccc(CN3CCCCC3)o2)nc2ccccc21 | inactive | 
CCNC(=S)NNC(=O)c1cccc(Br)c1 | inactive | 

Structure (SMILES) | AC50 | activity, negative = inhibition
OC[C@@H](O)CNc1ncnc2ccccc12 |  | 3.48% [at 11.4 µM] (inactive)
Sc1ccc2ccccc2c1CNCc1ccccc1 | 1.26 µM (active) | 
CCOC(=O)[C@]1(CC(=O)O)CCCC1=O |  | -6.09% [at 11.4 µM] (inactive)
c1cncc(-c2nnc3n2C2(CCCCC2)Cc2ccccc2-3)c1 | inactive | 
C[C@@H](NCc1cc(Br)cc2[nH]c(=O)c(=O)[nH]c12)P(=O)(O)O | inactive | 
CN1CCCC[C@@H]1CCN1c2ccccc2Sc2ccc(S(C)=O)cc21 (stereo partly specified) | 0.1 µM (active) | 0.0782% [at 11.4 µM] (inactive)
Cc1cccc(C)c1NC(=S)NC(=O)CCc1ccccc1 | inactive | 
CCCn1c(N)[n+](CC(=O)c2ccco2)c2ccccc21 | 0.708 µM (active) | 
CNc1nc(-c2ccccc2OC)nc2ccccc12 | 20 µM (active) | 
S=C(S)NCCN1CCNCC1 |  | -7.83% [at 11.4 µM] (inactive)
COc1c(/C=N/Nc2ccc([N+](=O)[O-])cc2[N+](=O)[O-])c(C)nn1-c1ccccc1 | inactive | 
CC(=O)OCC1=C(C(=O)O)N2C(=O)[C@@H](NC(=O)Cc3cccs3)[C@@H]2SC1 | inactive | 
CCNc1ncc2nc(-c3ccccc3)c(=O)n(Cc3ccc(F)cc3)c2n1 | inactive | 
NC(N)=N/N=C\c1ccc(O)c(C(=O)O)c1 |  | 13.4% [at 11.4 µM] (inactive)
CCCn1c(/C=C/c2ccccc2)nc2ccccc21 | 8.91 µM (active) | 
N[C@@H](Cc1cccc([N+](=O)[O-])c1)C(=O)O |  | 1.07% [at 11.4 µM] (inactive)
N/C(=N\O)c1cn([C@@H]2O[C@@H](CO)[C@H](O)[C@@H]2O)c2ncnc(NO)c12 |  | 14.4% [at 11.4 µM] (inactive)
COC(=O)c1cccc(NC(=O)CCCOc2ccccc2)c1 | 10 µM (active) | 
CCOC(=O)CSc1cc(C(F)(F)F)nc(-c2ccccn2)n1 | inactive | 
OCCn1cnc2c(SCc3ccccc3)ncnc21 |  | -0.741% [at 11.4 µM] (inactive)
Cc1nc2c([nH]1)c(=O)n(C)c(=O)n2Cc1ccco1 | inactive | 
COC(=O)C/C=C\[C@@H](C)[C@@H](/C=N\OC[C@@H](O)[C@H]1O[C@H]2OC(C)(C)O[C@H]2[C@@H]1O)NS(=O)(=O)c1ccc(C)cc1 |  | -10.1% [at 11.4 µM] (inactive)

Structure (SMILES) | AC50 | activity, negative = inhibition
O=C(O)C1=CCCNC1 | inactive | 
CC(C)=NOCc1cccc(-c2cc(-c3ccccc3)no2)c1 |  | -6.68% [at 11.4 µM] (inactive)
CN(C)CN1C(=O)S/C(=C2/C(=O)N(CN(C)C)c3ccccc32)C1=O |  | -3.13% [at 11.4 µM] (inactive)
Cc1c(Nc2ncccc2C(=O)O)cccc1C(F)(F)F | inactive | 
CO[C@H]1COC(=O)C/C=C\[C@H](C)COC(=O)[C@@H](C)NC(=O)C/C=C\[C@@H]1C |  | 10.1% [at 11.4 µM] (inactive)
Cc1ccc(C(=O)NC(=S)NCC2CCCO2)cc1 (stereo unspecified) | inactive | 
Cc1ccc(S(=O)(=O)N=Nc2c(O)[nH]c3cc(O)c(C(=O)O)cc23)cc1 |  | 6.63% [at 11.4 µM] (inactive)
C[C@@]12CCC(=O)C=C1CC[C@@H]1[C@@H]2[C@H](O)C[C@]2(C)[C@@H]1CC[C@]2(O)C(=O)CO | inactive | 
Cc1ccc(/S(C)=N/S(=O)(=O)c2ccc(C)cc2)cc1 (stereo unspecified) | inactive | 
NC(=NCCCCCCN=C(N)/N=C(\N)Nc1ccc(Cl)cc1)/N=C(\N)Nc1ccc(Cl)cc1 | 7.94 µM (active) | 
C[C@@H]1CCCN(C[C@@H](O)CN2CCCc3ccccc32)C1 | 1.58 µM (active) | 
CCCCN(C)CCCNC(=O)c1ccc(N2CCCC2=O)cc1 | inactive | 
O=C(Oc1ccccc1)N1CCC2(CCCN(c3ccccc3)C2)CC1 | inactive | 
C[C@H](O/N=C1/[C@H]2O[C@@H]2[C@@H](O)[C@H]2[C@H]1CCn1c(=O)n(-c3ccccc3)c(=O)n12)c1cn([C@H]2COC[C@H]2O)nn1 |  | -1.7% [at 11.4 µM] (inactive)
Cc1ccc(C(=O)NCC2CCCO2)cc1N1CCCC1=O (stereo unspecified) | inactive | 
Cc1ccc(S(=O)(=O)c2nc(S(=O)(=O)c3ccc(C)cc3)c(NCc3ccco3)s2)cc1 | inactive | 
CNc1c2c(nn1C)CCCC2 | inactive | 
O=C(O)c1cc(=O)[nH]c(SCc2ccccc2)n1 |  | 4.29% [at 11.4 µM] (inactive)
COc1ccc(-n2c(=O)cnc3cnc(N(C)C)nc32)cc1 | inactive | 
CCC/C=C(\CCC)C(NS(=O)(=O)CC12CCC(CC1=O)C2(C)C)c1ccc(C(=O)OC)cc1 (stereo unspecified) | 5.01 µM (active) | 
C/C(N)=C(/C#N)C(=O)COc1ncnc2ccc(Br)cc12 | inactive | 
Cc1nc(SCC(=O)Nc2c(C)nn(C)c2C)c2cnn(-c3ccccc3)c2n1 | inactive | 

Structure (SMILES) | AC50 | activity, negative = inhibition
C[C@@H](CSC(=N)N)C(N)=O |  | 4.14% [at 11.4 µM] (inactive)
CO[C@@H]1COC(=O)C/C=C\[C@H](C)COC(=O)[C@H](Cc2ccccc2)NC(=O)C/C=C\[C@H]1C |  | 9.42% [at 11.4 µM] (inactive)
Cc1nn2c3c(cnc2c1-c1ccccc1)C(=O)CC(c1ccccc1)C3 (stereo unspecified) | inactive | 
Cc1cccc(CNc2nc(-c3cccnc3)nc3ccccc23)c1 | 25.1 µM (active) | 
CCOC(=O)N/N=C1/C[C@@H](O)[C@@H](O)[C@@H]2[C@@H]3C(=O)N([C@@H](C)c4ccccc4)C(=O)[C@H]3CC[C@@H]12 |  | 0.427% [at 11.4 µM] (inactive)
CC(=O)OC[C@@H]1O[C@@H](O/N=C2/C[C@@H](O)[C@@H](O)[C@@H]3[C@@H]4C(=O)N([C@@H](C)c5ccccc5)C(=O)[C@H]4CC[C@@H]23)[C@H](OC(C)=O)[C@H](OC(C)=O)[C@@H]1OC(C)=O |  | -0.595% [at 11.4 µM] (inactive)
Cc1ccc(CNC(=O)C2CC(c3ccccc3[N+](=O)[O-])=NO2)o1 (stereo unspecified) | inactive | 
O=C(NCc1cccnc1)[C@@H]1[C@@H](C(=O)O)[C@H]2CC[C@@H]1O2 |  | 8.3% [at 11.4 µM] (inactive)
O=C(NCCOC12CC3CC(CC(C3)C1)C2)c1cccc(Br)c1 | inactive | 
COc1ccc(-c2ccc(N)[n+](CCCC(=O)O)n2)cc1 | inactive | 
Cc1ccc(S(=O)(=O)N2CCN(C(=O)CN3CCN(C)CC3)C2)cc1 | inactive | 
CCOc1ccc(-n2cc(C(=O)NCc3ccco3)c3cc(OC)c(OC)cc3c2=O)cc1 | inactive | 
CCCOc1ccccc1-c1nc2n[nH]nc2c(=O)[nH]1 | inactive | 
CC(C)=NO[C@@H](C)CN1CCCCc2nc(C)c(C)cc21 | 2.51 µM (active) | 
COc1ccc(NC(=O)N2CC[C@@]3(CCCN(C(=O)c4cc(C(F)(F)F)cc(C(F)(F)F)c4)C3)C2)cc1 | inactive | 
NCCNC(=O)c1ccc(Cl)cc1 | inactive | 
CO[C@@H]1COC(=O)CC=C[C@@H](C)[C@@H]2C=C[C@H](O)[C@@H](COC(=O)C/C=C\[C@H]1C)O2 |  | 13% [at 11.4 µM] (inactive)
CN1CCN(C2=Cc3ccccc3Oc3ccc(Cl)cc32)CC1 | 0.0398 µM (active) | 
CCc1ccc(NC(=O)CSc2nc3cc(C(=O)OC)ccc3c(=O)n2Cc2ccco2)cc1 | inactive | 
